Results filed as inconclusive are left out. Calls of active or inactive are those of the source. Calls follow the shape of the dose curve; as a rule, active = well fitted inhibition curve with a large enough effect; inconclusive = small, poorly fitted or top-dose-only effect, or effect the other way; inactive = no such curve, though single readings can be large or run the other way.
test: Confirmation Concentration-Response Assay for Inhibitors of the ERK Signaling Pathway using a Homogeneous Screening Assay; conditions: HEK293 cells, hormone-stimulated phospho-ERK AlphaScreen; series mostly up to 40.9 µM; activity change, negative = inhibition: at the top concentration
Text: qHTS Assay for Inhibitors of the ERK Signaling Pathway using a Homogeneous Screening Assay
NIH Chemical Genomics Center [NCGC]
NIH Molecular Libraries Screening Centers Network [MLSCN]
Assay Submitter (PI): Dr. Wei Zheng, NCGC/NIH
The Ras/extracellular-signal-regulated kinase (ERK) mitogen activated protein (MAP) kinase signaling pathway (ERK1/2 cascade) plays is a key role in transmitting signals from the cell surface to the nucleus (Nishida and Gotoh 1993; Chang and Karin, 2001). The cascade is initiated by the small G-protein Ras, which recruits Raf […], where activation occurs. Alternatively, this pathway can be activated by elevating intracellular cAMP.
Activation of the ERK pathway is essential in increased cell division and cell survival. Sustained and constitutive activation of the ERK pathway, however, has been linked to uncontrolled cell proliferation, increased cell survival, and tumor progression. Thus, the ERK has been as an attractive target for cancer chemotherapy in the past few years (Sebolt-Leopold and Herrera, 2004). Given its physiological and pathological importance, assessment of ERK phosphorylation has been broadly performed in both basic research and drug discovery. Most assays for the measurement of ERK phosphorylation use the antibody-based detection methods, such as western blot and ELISA. These assays require multiple reagent additions with cell wash steps and are not suitable for high-throughput screening.
The current cell-based ERK phosphorylation assay was performed using AlphaScreen platform. AlphaScreen is a two bead-based proximity-dependent chemical energy transfer luminescent assay platform. The assay reagents (ERK SureFire(TM) kit) were supplied from TGR BioSciences (Australia). In the presence of specific antibodies, phosphorylated ERK will bring "donor" and "acceptor" beads to a proximity range (<200 nm), and subsequently lead a chemical luminescent reaction upon exciting donor beads with 680 nm laser. To exclude the assay-related false positives, we used a biotinylated rabbit IgG to perform counter-screen. The biotinylated antibody mimics the phosphorylated ERK1/2 for bringing streptavidin coated beads and protein-A coated beads to a proximity range for the AlphaScreen detection.
NCGC Assay Protocol Summary:
HEK293 cells stably expressing type-1 vasopressin receptor (V1b) were maintained in DMEM medium (Invitrogen, Carlsbad, CA) at 37C under a humidified atmosphere containing 5% CO2 and 95% air. The medium contained 10% FBS, 2 mM L-glutamine, non-essential amino acid, pyruvate and 50 U/ml penicillin and 50 ug/ml streptomycin (Invitrogen). The aliquots of frozen cells were stored at -135C and used for the compound screening. All compounds were screened as titrations from 0.6 nM to 46 uM final concentration. Vasopressin was used to stimulate the ERK phosphorylation pathway. The ERK phosphorylation in cells was determined using an AlphaScreen assay kit provided by PerkinElmer. Data were normalized to the controls for basal activity (DMSO only) and 100% activation (25 nM vasopressin). AC50 values were determined from concentration-response data modeled with the standard Hill equation.
(1) Seed 4 ul/well of resuspended frozen HEK293 cells containing 2000 cells in white 1536-well plates for overnight with 1% FBS at 37C under a humidified atmosphere containing 5% CO2 and 95% air.
(2) Add 23 nL compounds in DMSO solution. The final titration was 0.6 nM to 46 uM.
(3) Incubate at 37C for 30 min.
(4) Dispense 0.5uL vasopressin (25 nM in final)
(5) Incubate at 37C for 5 min.
(6) Dispense 0.5uL of 1:2 diluted 5x lysis buffer.
(7) Incubate at 37C for 10 min.
(8) Dispense 1.5uL of mixture of activation buffer and reaction buffer with AlphaScreen beads (streptavidin donor beads and protein-A acceptor beads, 10 ng/well for each).
(9) Incubate at room temperature for 5 hr.
(10) Detect the assay plate in an EnVision plate reader (PerkinElmer) using the AlphaScreen detection mode.
[…]

Potency, active:
COc1cc(C(=O)Nc2nc(-c3cccs3)cs2)cc(OC)c1OC 12.6 µM, C=CS(=O)(=O)c1ccc(Oc2ccc(S(=O)(=O)C=C)cc2)cc1 7.08 µM, CCCN1C(=O)/C(=C2/C=Cc3ccccc3N2CC)SC1=S 11.2 µM, Cc1nc2ccccc2c2oc(C(=O)N3CCc4ccccc4C3)cc12 25.1 µM, COC(=O)c1cc(-c2ccc(OC)c(OC)c2)on1 7.08 µM, O=C(Nc1ccc(-c2cn3ccsc3n2)cc1)c1ccc(F)c(S(=O)(=O)N2CCOCC2)c1 12.6 µM, CCC(=O)N1CCN(c2ccc(NC(=O)c3cc4ccccc4o3)cc2Cl)CC1 12.6 µM, O=C1c2ccccc2C(=O)c2c1cccc2N1CCCC1 17.8 µM, O=C(Nc1ccc(N2CCN(C(=O)c3ccccc3)CC2)cc1)c1cc2ccccc2o1 12.6 µM, COc1ccc(C(=O)OC(COc2ccccc2)Cn2ccnc2)cc1 (stereo not given) 15.8 µM, CN(C)CCCn1cc(C2=C(c3c[nH]c4ccccc34)C(=O)NC2=O)c2ccccc21 1.26 µM, COc1ccc2[nH]cc(CCNc3ncnc4ccc(-c5ccc(C(=O)N(C)C)cc5)cc34)c2c1 31.6 µM, COc1ccc(CNc2ncnc3ccc(-c4cccc(NS(C)(=O)=O)c4)cc23)c(OC)c1 15.8 µM, CCCC(=O)N1CCN(c2ccc(NC(=O)c3cc4ccccc4o3)cc2Cl)CC1 7.94 µM, COc1ccc(CC(=O)Nc2cccc(-c3nnc(-c4ccc(C)cc4)o3)c2)cc1OC 5.62 µM, CCOC(=O)c1ccc(NC(=O)c2ccc(C)c(S(=O)(=O)N3CCOCC3)c2)cc1 8.91 µM, N#CC(=C(/N)Sc1ccccc1N)/C(C#N)=C(/N)Sc1ccccc1N 0.501 µM, N#CC(C#N)=c1ccc2c(c1)N1C3=C(CCCC3)CC3CCCCC31N=2 (stereo not given) 5.01 µM, COc1ccc(CC(=O)Nc2cccc(-c3nnc(-c4cccc(C)c4)o3)c2)cc1OC 4.47 µM, COc1ccc(C(=O)c2ccc(Cl)c([N+](=O)[O-])c2)cc1 12.6 µM, O=C(Nc1nc(-c2ccccc2)cs1)c1ccc(N2CCOCC2)c([N+](=O)[O-])c1 7.08 µM, CN(C)c1ccc(Nc2c3c4c(cccc4n(C)c2=O)C(=O)c2ccccc2-3)cc1 14.1 µM, COc1ccc(N=C2C(=Nc3ccc(OC)cc3)N(c3ccc(OC)cc3)C(=S)N2C)cc1 15.8 µM, C=C[C@@]1(C)CC(=O)[C@@]2(O)[C@@]3(C)[C@@H](O)CCC(C)(C)[C@@H]3[C@H](OC(=O)CCN(C)C)[C@H](OC(C)=O)[C@@]2(C)O1 0.282 µM, COc1ccc(C(=O)Nc2ccc(-c3ccc(C)o3)cc2)cc1S(=O)(=O)N1CCOCC1 10 µM, O=S(=O)(c1ccccc1)N1CCN(c2cc(-c3ccccc3)nc3ncnn23)CC1 31.6 µM, Cn1c(=O)cc(Nc2ccccc2)c2c(=O)n(-c3ccccc3)c(=O)n(-c3ccccc3)c21 8.91 µM, COc1ccc(N=C2C(=Nc3ccc(OC)cc3)N(c3ccc(N(C)C)cc3)C(=S)N2c2ccc(OC)cc2)cc1 5.62 µM

Activity change, negative = inhibition, inactive:
c1ccc(Oc2nc(NCc3ccco3)nc(NCc3ccco3)n2)cc1 -22.3% [at 57.5 µM], Cc1ccc(Nc2ncnc3sc(C)c(C)c23)cc1 -43.3%, CCCN(CCC)S(=O)(=O)c1cccc(C(=O)Nc2ccc3c(c2)OCO3)c1 -5.48% [at 57.5 µM], CCN(C1CCCCC1)S(=O)(=O)c1ccc(S(=O)(=O)NCc2ccncc2)cc1 6.37% [at 57.5 µM], O=C1c2ccc(O)c(O)c2C(=O)c2c(O)ccc(O)c21 -86.9%, CC(=O)N1CCC(=NNc2nc3ccccc3s2)CC1 -13.1%, O=C(Nc1nccs1)c1cc2sccc2n1Cc1ccc(F)cc1 25.1% [at 57.5 µM], Cc1sc2ncnc(Nc3ccccc3)c2c1C -50.7%, CS(=O)(=O)CCNCc1nc(-c2ccc3ncnc(Nc4ccc(OCc5cccc(F)c5)c(Cl)c4)c3c2)cs1 -36.5%, Cc1sc2ncnc(Sc3nnnn3-c3ccc(Cl)cc3)c2c1C 24%, CN(C)c1cc2c(Nc3ccc4c(cnn4Cc4ccccc4)c3)ncnc2cn1 -44.7%, COc1cccc(/C=N/Nc2cc(-n3nc(C)cc3-c3ccccc3)ncn2)c1O -68.1%

— PubChem BioAssay AID1724 (National Center for Advancing Translational Sciences (NCATS), 2009)
